# Target: HLA-DMA
# Assay: pooled miR-30 sensor sort-seq; sequence = guide strand
# Settings: shRNA
# Also: reference of the scale not given here.
row,Sequence,sensor-assay potency score (higher = more potent)
1,TTGCTGGATCATCCACTCGCAG,-1.31
2,TGTGTAGCGGTCAATTTCGTGA,-0.684
3,TTACTGACAAAACAGACCAAAG,-1.69
4,ATTTCGTGAGTCACAATGCAGG,-1.4
5,TCAGCGTGAACACTTCAGCGAT,-1.13
6,TCGTGAGTCACAATGCAGGAGA,-0.908
7,TTGGAGTAGGAGCTTCAGGGAC,-1.01
8,TAGATGATGAGAACAATGCCCA,-0.0715
9,TTCGTGAGTCACAATGCAGGAG,0.512
10,TGCTGGATCATCCACTCGCAGA,-1.77
11,TTCACTGTCAGCATGGGTGGGA,0.0511

# Target: HLA-DRA
# Assay: as above
# Settings: shRNA
row,Sequence,sensor-assay potency score (higher = more potent)
1,TAAACTCGCCTGATTGGTCAGG,-0.677
2,TTCGTGAGCACAGTTACCTCTG,0.227
3,TAAACAATAAGTACACAAGAGA,-0.861
4,TTGGTGATCGGAGTATAGTTGG,-0.222
5,AGACTGTCTCTGACACTCCTGT,-1.07
6,AAGTCAAACATAAACTCGCCTG,-0.837
7,TTGTCTATGAAACAGATGAGGA,-0.94
